Laboratory results published in PMC5540273 (PLoS ONE, 2017).

Columns and labels:
Conditions in all cases: concentration: 1 μM, replicates: in singlicate; n = 1
PKAC-beta = test system: T1, PKAC-beta
T1 construct: gene PRKACB

PKMYT1 = test system: PKMYT1
PKN1 = test system: PKN1
PKN2 = test system: PKN2
PLK1 = test system: PLK1
PLK2 = test system: PLK2
PLK3 = test system: PLK3
PLK4 = test system: PLK4
PRKCD = test system: PRKCD
PRKCE = test system: PRKCE
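Also: KINOMEscan kinase panel screen.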

Compound | %Inh (PKAC-beta) | %Inh (PKMYT1) | %Inh (PKN1) | %Inh (PKN2) | %Inh (PLK1) | %Inh (PLK2) | %Inh (PLK3) | %Inh (PLK4) | %Inh (PRKCD) | %Inh (PRKCE)
CC(C)c1cc(-c2ccc3c(N)n[nH]c3c2)nc(N)n1 [GSK2250882] | 0% | 14% | 0% | 0% | 0% | 0% | 0% | 0% | 0% | 5%
Cc1ccc(NC(=O)Nc2ccc(Cl)cc2)cc1-c1ccc(C(=O)Nc2ccncc2)cc1 [GSK1398472] | 0% | 5% | 0% | 0% | 0% | 0% | 0% | 0% | 0% | 21%
COc1ccc(Nc2nccc(NCCNC(=O)Nc3cc(C)ccc3C)n2)cc1 [GSK1379899] | 0% | 2% | 30% | 0% | 0% | 0% | 0% | 0% | 10% | 0%
COc1ccc(CSc2nnc(-c3ccc4c(c3)CCO4)o2)cc1 | 0% | 19% | 0% | 0% | 0% | 0% | 0% | 0% | 14% | 0%
Cc1ccc(NC(=O)Nc2ccccc2)cc1-c1ccc(C(=O)Nc2ccncc2)cc1 [GSK1398471] | 0% | 28% | 0% | 2% | 2% | 0% | 0% | 1% | 0% | 0%
Fc1ccc(-c2nc3n(c2-c2ccncc2)CCS3)cc1 [GI98581] | 23% | 10% | 0% | 0% | 0% | 0% | 0% | 0% | 1% | 0%
Fc1ccc(-c2nn3cccc(F)c3c2-c2ccncc2)cc1 [GW475620] | 47% | 11% | 9% | 11% | 9% | 69% | 0% | 3% | 19% | 6%
COc1cccc(NC(=O)Nc2ccc(C)c(-c3ccc(C(=O)Nc4ccncc4)cc3)c2)c1 [GSK1398474] | 0% | 0% | 0% | 14% | 0% | 0% | 0% | 6% | 15% | 0%
CNc1nc(-c2ccc3c(N)n[nH]c3c2)cc(N2C[C@@H](C(=O)Nc3ccccc3)CC[C@H]2C)n1 [GSK2298859] | 66% | 0% | 0% | 0% | 0% | 0% | 0% | 0% | 16% | 0%
CS(=O)(=O)Cc1ccc(Nc2nccc(-c3c(-c4cccc(NC(=O)C5CCCCC5)c4)nn4ncccc34)n2)cc1 [GSK350559] | 0% | 3% | 10% | 0% | 15% | 3% | 13% | 6% | 0% | 0%
CNCc1ccc2nc(NC(=O)c3ccc(C(C)(C)C)cc3)cn2c1 | 5% | 11% | 8% | 7% | 2% | 7% | 22% | 8% | 0% | 12%
c1ccc(-c2ccnc3[nH]ccc23)cc1 [SB-693578] | 8% | 6% | 0% | 0% | 0% | 0% | 0% | 5% | 0% | 7%
O=c1cc(N2CCOCC2)nc2n(Cc3ccccc3F)ccn12 [GSK2297428] | 0% | 0% | 7% | 0% | 13% | 0% | 0% | 8% | 0% | 1%
CN1c2ccc(-c3ccc(C(N)=O)cc3)cc2-c2[nH]ncc2S1(=O)=O | 0% | 0% | 0% | 0% | 4% | 3% | 13% | 0% | 3% | 12%
O=C(Nc1n[nH]c2nc(-c3cccs3)c(Br)cc12)C1CCCC1 [SB-743341] | 0% | 0% | 0% | 5% | 0% | 21% | 26% | 25% | 29% | 0%
